About 1,100 (0.39%) of roughly 280,000 compounds were called active. Inconclusive results (about 7%) are left out. The call rests on the fitted dose curve; in most records, active means well fitted inhibition curve with a large enough effect; inconclusive means small, poorly fitted or top-dose-only effect, or effect the other way; inactive means flat fitted curve, though single readings scatter. For the sample, actives were picked, then their nearest neighbours and some compounds at random.
The molecules below were run against Microtubule-associated protein tau (Homo sapiens) (UniProt P10636) (assay: qHTS for Inhibitors of Tau Fibril Formation, Fluorescence Polarization). Conditions: K18 P301L tau heparin fibrillization, Alexa594 FP, 6 h; series mostly up to 57.7 µM; activity, negative = inhibition: at the top concentration.
Sequence of Microtubule-associated protein tau (Homo sapiens) (P10636 561-689 P618L limits assumed): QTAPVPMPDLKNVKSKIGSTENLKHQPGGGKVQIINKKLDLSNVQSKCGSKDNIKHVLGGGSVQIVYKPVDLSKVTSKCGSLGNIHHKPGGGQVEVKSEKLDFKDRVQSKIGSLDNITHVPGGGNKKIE
Excerpt: NIH Molecular Libraries Probe Production Network [MLPCN]
NIH Chemical Genomics Center [NCGC]
Assay Provider: Carlo Ballatore, University of Pennsylvania
The microtubule-associated protein tau is an abundant protein in the axons of neurons that stabilizes microtubules. With its ability to modulate microtubule dynamics, tau contributes directly or indirectly, to key structural and regulatory cellular functions. Particularly important is the influence tau exerts on axonal transport, which allows signaling molecules, trophic factors and other essential cellular constituents to travel along the axons. Under pathological conditions, tau becomes sequestered into insoluble aggregates called neurofibrillary tangles. This phenomenon is believed to have pathological consequences by promoting axonal transport deficits that ultimately lead to synaptic dysfunction and neuronal loss. To identify inhibitors of tau aggregation, a heparin-induced tau fibril formation assay was used that employed a recombinantly expressed fragment of tau, K18 (Q242-E372), bearing a P301L mutation (Gustke et al. 1994; Hong et al. 1998).
Gustke, N., B. Trinczek, et al. (1994). "Domains of tau protein and interactions with microtubules." Biochemistry 33(32): 9511-22.
Hong, M., V. Zhukareva, et al. (1998).
Li, W. and V. M. Lee (2006). "Characterization of two VQIXXK motifs for tau fibrillization in vitro." Biochemistry 45(51): 15692-701.
von Bergen, M., S. Barghorn, et al. (2001). "Mutations of tau protein in frontotemporal dementia promote aggregation of paired helical filaments by enhancing local beta-structure." J Biol Chem 276(51): 48165-74.
NCGC Assay Protocol Summary:
For screening, 2 uL/well human K18 P301L (15 uM unlabeled and 0.24 uM Alexa 594-labeled tau final concentrations) in reagent buffer (100 mM sodium acetate pH 7) was dispensed into black solid 1536-well plates (Grenier) using a solenoid-based dispenser. Following transfer of 23 nL compound or DMSO vehicle by a pin tool, 2 uL/well heparin (20 uM final concentration) in reagent buffer was added and the plate centrifuged 15 s at 1000 RPM. Plates were incubated 6 hr at 37 C and then 1 uL/well ThT (30 uM final concentration) was added. After a 1 hr ambient incubation, the plates were read by an Envision (Perkin Elmer) to monitor Alexa 594 FP (555 nm excitation and 632 nm emission).
Keywords: NIH Roadmap, MLPCN, MLI, MLSMR, NCGC, qHTS, tau, tauopathies, Alzheimer's disease, fibril, neurodegeneration, aggregation
Further: nearly all actives have a fitted effect of over 55% in size.
On the % scale 0 is the no-effect control and ±100 the full control effect; potency means the concentration at half of the fitted maximal effect.

Potency, active:
CC(C)(C)c1nnc(NC(=O)C2c3ccccc3Oc3ccccc32)s1 15.8 µM, COc1cccc(-c2nc(Nc3ccncc3)c3ccccc3n2)c1 14.1 µM, COc1ccc(OC)c(C2C3=C(N=c4s/c(=C\c5cccc(O)c5)c(=O)n42)c2ccccc2CC3)c1 (stereo unspecified) 22.4 µM, COc1cccc(Nc2nc(N)c([N+](=O)[O-])c(NCc3ccco3)n2)c1 3.16 µM, Nc1ccc2nc3c(=O)[nH]c(=S)[nH]c3nc2c1 2.24 µM, O=C(CCN1C(=O)/C(=C/c2cccs2)SC1=S)NNC(=O)c1cccc(O)c1 35.5 µM, COc1ccc2[nH]cc(/C=C(/C#N)S(=O)(=O)c3ccccc3)c2c1 28.2 µM, O=C(Nc1ccccc1)Nc1nnc(COc2ccccc2F)s1 14.1 µM, O=c1c(O)c(Br)ccc2c(Br)c(O)c(O)c(O)c12 10 µM, O=C(Cn1c(=O)n(Cc2ccccc2)c(=O)c2sc3ccccc3c21)Nc1ccccc1F 28.2 µM, O=C1C(c2ccccn2)=[N+]([O-])c2ccccc21 7.94 µM, CC1=C/C(=N\OS(=O)(=O)c2ccccc2)C=CC1=O 12.6 µM, CCN(CC)c1ccc2oc(=O)c(C)nc2c1 12.6 µM, CC(=O)c1cccc(Nc2ccc3cc(S(=O)(=O)N4CCC(C)CC4)ccc3n2)c1 12.6 µM, O=C(COC(=O)CCCSc1nc2ccccc2[nH]1)Nc1ccc(Oc2ccccc2)cc1 15.8 µM

activity, negative = inhibition, inactive:
CCN(CC)CC(=O)c1c[nH]c2ccc(OC)cc12 16.4%, Cc1cc(C)c2sc(NC(=O)c3ccc(S(=O)(=O)N4CCCC4)cc3)nc2c1 -16.1%, COCCn1c(SCC(=O)c2cc(C)ccc2C)nc2cc(C(=O)NC3CCCC3)ccc2c1=O 5.5%, CCOc1ccc(-c2nonc2NC(=O)c2oc3ccc(CC)cc3c2C)cc1 -19.5%, Cc1ccc(NC(=O)Nc2cccc(C(F)(F)F)c2)nc1 1.19%, Cc1c(C(=O)NCc2ccccc2Br)oc2ccc3c(c12)C(=O)CC(C)(C)O3 -3.31%, Cc1ccccc1CNC(=O)c1cccc(NC(=O)c2nsc3ccccc23)c1 -13.5%, Cc1cc(NC(=O)Nc2ccc(Cl)cc2)n(-c2ccccc2)n1 -1.98%, Cc1ccc2sc(N(Cc3cccnc3)C(=O)C3COc4ccccc4O3)nc2c1C (stereo unspecified) -11.1%, CCOC(=O)N1CCc2c(sc(NCc3cccc(F)c3)c2C(=O)Nc2ccccc2OCC)C1 -0.601%, CCCC(=O)Nc1cc(C(=O)NCc2ccc(OC)cc2)ccc1S(=O)(=O)c1ccc(Cl)cc1 -4.05%, Cc1ccc(-c2nc3ccccc3[nH]c2=O)cc1 -0.895%, COc1ccc(-c2cn3c(C)c(C(=O)Nc4cc(C)cc(C)c4)sc3n2)cc1 1.72%, CC1=C/C(=N\S(=O)(=O)c2ccccc2)C(C(C)C)=CC1=O -2.92%, Cc1cccc(Nc2cc(C)nc(-n3nc(C)cc3C)n2)c1 6.4%, Cc1ccc(N(C)C(=O)C2CCN(S(=O)(=O)c3ccc4c(c3)CCCN4C(=O)C3CCC3)CC2)cc1 3.78%, CCOC(=O)C1=C(C)N=c2s/c(=C\C(=O)OC)c(=O)n2C1c1ccc(OC)cc1 (stereo unspecified) -6.96%, O=C(NCC(c1cccnc1)N1CCc2ccccc21)c1cccc(C(F)(F)F)c1 (stereo unspecified) 0.0255%, O=C(CNS(=O)(=O)c1cccs1)N1CCN(c2ccccc2Cl)CC1 -6.87%, CCOC(=O)C1CCCN(C(=O)c2ccc(-n3ccc4ccccc43)s2)C1 (stereo unspecified) 17.1%, Cc1nc(SCCOc2ccc(Cl)cc2)[nH]c(=O)c1Cc1ccccc1 -15.5%, Cc1ccc(Cn2c(=O)n(CCCC(=O)NCc3ccccc3Cl)c(=O)c3ccccc32)cc1 -9.9%, Cc1nnc(N2CCC(C(=O)Nc3ccc(F)cc3)CC2)c2nn(-c3ccc(Cl)cc3)c(C)c12 -13.4%, CC(=O)c1ccc(N2CCN(C(=O)c3ccc4nc[nH]c4c3)CC2)cc1 8.33%, COc1ccccc1-c1nnc(SCC(N)=O)o1 1.99%, Cc1ccc2nc(N3CCN(c4cccc(Cl)c4)CC3)c3nnnn3c2c1 4.68%, COc1ccccc1/C=C/c1nc(C#N)c(NC(C)c2ccccc2)o1 (stereo unspecified) 9.42%, Oc1ccc2ccccc2c1C=Nc1ccccc1 -3.62%, CCC(C)NC(=O)C1c2ccccc2Oc2ccccc21 (stereo unspecified) 2.28%, CC(C)Cn1c(=O)c2ccccc2n2c(-c3cccc(Cl)c3)nnc12 3.1%, O=C(NCCOc1ccccc1F)Nc1ccc(Br)cc1 -10.5%, CN(c1ccccc1)c1nc(N)c([N+](=O)[O-])c(NCc2ccco2)n1 -3.58%, COc1ccc(N2CCN(C(=O)C3CCCN(C(=O)c4cc5sccc5n4C)C3)CC2)cc1 (stereo unspecified) 0.211%, CCOc1ccccc1NC(=O)Cn1c(=O)n(Cc2ccco2)c(=O)c2sc3ccccc3c21 -2.71%, COc1ccc(C)cc1NC(=O)COCc1cc(-c2cccs2)on1 -3.41%, N#C/C(=C\c1ccccc1C(F)(F)F)C(=O)Nc1ccccc1F 0.663%, CC/C(O)=N\S(=O)(=O)c1ccc(N=NN(C)C)cc1 1.65%, NS(=O)(=O)c1ccc(CCNC(=O)Nc2ccc(Cl)cc2)cc1 -2.66%, CCN1C(=O)c2ccccc2S(=O)c2ccc(C(=O)NCc3ccc(F)cc3)cc21 (stereo unspecified) -1.93%, CCOC(=O)N1CCc2c(sc3c2c(=O)n(-c2ccc(CC)cc2)c(=O)n3C)C1 -1.85%, COc1ccc(OC)c(NC(=O)Cn2c(=O)n(Cc3ccccc3)c(=O)c3ccccc32)c1 -13%, Cc1nn(C)c2c1c(C(F)(F)F)cc(=O)n2C(C)C(=O)NCc1ccc(Cl)cc1 (stereo unspecified) 8.26%, Cn1ccc(NC(=O)Nc2ccc(Cl)cc2)n1 3.56%, CCc1ccc(CN(Cc2ccco2)C(=O)COc2ccc(Cl)c(C)c2)cc1 -0.51%, CC(NC(=O)c1cc(Sc2ccc(F)cc2F)nc2ccccc12)c1ccccc1 (stereo unspecified) 2.21%, CCOC(=O)c1cnc2[nH]c3ccccc3n2c1=O 2.71%, Cc1ccc2cccc(NC(=O)c3ccc(OC(C)C)cc3)c2n1 -0.836%, c1ccc(-n2nnnc2N2CCOCC2)cc1 -2.66%, COc1ccc(NS(=O)(=O)c2ccc(Oc3c(C#N)cccc3C#N)cc2)cc1 -8.14%, Cc1cccc2nc(-c3ccc(Cl)s3)c(Nc3ccc4c(c3)OCCO4)n12 15.1%, CC(=O)c1cccc(NC(=O)c2nc(-c3ccccc3)n(-c3cccc(C)c3)n2)c1 -7.49%

Source: PubChem BioAssay AID1468 (National Center for Advancing Translational Sciences (NCATS), 2008)
